An excerpt weighted towards active compounds, which were near 4.6% of everything screened.
D1 ag – activates the human D1 dopamine receptor. HEK293 T-REx D1 cells, calcium flux, agonist mode. activation, % at 2 µM. 1% of 360,000 active. P21728
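Inducible HEK293 T-REx D1 cells, force-coupled to calcium signalling, were plated at 4000 cells/well with tetracycline and held overnight at 30 C. After no-wash calcium dye loading, compound-evoked calcium rise over 180 s flagged agonists.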
D1 PAM – potentiators of human D1 dopamine receptor | P21728 | HEK293 TREx D1 cells, calcium flux, dopamine EC20 potentiation | potentiation, % at 10 µM | 0.036% of 360,000 active | AID 504651; in the data active = potentiation above about 30%
D1 antagonist – human D1 dopamine receptor antagonism; P21728; HEK293 TREx D1 cells, calcium flux, dopamine EC80; stronger effect = lower value; activity change, negative = inhibition, % at 10 µM; 3.2% of 360,000 active; AID 504652; in the data active = activity change below about -30%
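After overnight tetracycline induction at 30 C, force-coupled D1 HEK293 cells took up a no-wash calcium dye at room temperature. Compounds were added and monitored 180 s, and the response to EC80 dopamine was then recorded.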
TRHR enhancer – TRH receptor (human) allosteric enhancement; AID 493056; TRHR cells, fluo-8 calcium fluorescence, EC20 TRH enhancement; 0.66% of 360,000 active; enhancement, % at 2 µM; P34981; in the data active = enhancement above about 30%
Target sequence (P34981 whole entry, looked up): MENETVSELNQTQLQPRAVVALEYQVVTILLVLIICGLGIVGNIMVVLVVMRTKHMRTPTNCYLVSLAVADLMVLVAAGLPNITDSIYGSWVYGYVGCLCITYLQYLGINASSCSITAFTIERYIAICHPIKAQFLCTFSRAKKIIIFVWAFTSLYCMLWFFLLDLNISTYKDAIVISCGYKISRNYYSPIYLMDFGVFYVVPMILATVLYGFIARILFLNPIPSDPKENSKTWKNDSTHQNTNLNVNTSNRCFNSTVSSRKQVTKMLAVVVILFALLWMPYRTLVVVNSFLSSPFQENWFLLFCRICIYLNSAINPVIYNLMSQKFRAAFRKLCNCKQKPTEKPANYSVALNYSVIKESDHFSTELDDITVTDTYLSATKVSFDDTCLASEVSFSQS
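Enhancer read-out: after compound pinning and an initial kinetic agonist-mode read, an EC20 of TRH (10 nM final) was injected and fluo-8 calcium signal (Ex 480/Em 530) followed at 1 s/cycle for 100 cycles in TRHR-expressing cells.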
TRHR ag – agonists of human TRH receptor. P34981. activation, % at 2 µM. TRHR cells, calcium flux fluo-8, FDSS agonist mode. AID 493084. 0.18% of 360,000 active
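TRHR-expressing cells loaded with fluo-8 calcium dye; 23 nL library compound pin-transferred, kinetic FDSS fluorescence (Ex 480/Em 530) recorded about 180 s for agonist-induced calcium release, before a 10 nM TRH EC20 addition for potentiator mode.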
Numbers stand for hits; 0 = inactive; - = not tested or not shown. Rule as the data show it, unless noted: active = activation above about 30%; inactive = the rest.

SMILES | D1 ag | D1 PAM | D1 antagonist | TRHR enhancer | TRHR ag
C/C(=N\NC(=O)Cc1ccc(Cl)cc1)c1ccccc1O | 0 | 0 | -36 | 0 | 0
CCOC(=O)C1CCCN(C(=S)NC(=O)/C=C/c2ccc(F)cc2)C1 (configuration not stated) | 0 | 0 | 0 | 0 | 0
CCC(=O)N1CCc2cc(Br)cc(S(=O)(=O)NCCc3ccccc3Cl)c21 | 0 | 0 | 0 | 0 | 0
N#Cc1nc(-c2ccc(OCc3ccccc3)cc2)oc1NCc1ccco1 | 0 | 0 | 0 | 0 | 0
CCC(=O)C1=C(c2cccc(OC)c2)N(C(=O)CC)n2c(nnc2C2CCCCC2)S1 | 0 | 0 | - | 0 | 0
COc1ccc(N(CC(=O)Nc2c(C)n(C)n(-c3ccccc3)c2=O)S(=O)(=O)c2ccc(F)cc2)cc1 | 0 | 0 | 0 | 0 | 0
CCc1ccc(NC(=O)Cn2c(=O)n(Cc3ccco3)c(=O)c3cccnc32)cc1 | 0 | 0 | 0 | 0 | 0
c1cc2c(cc1C1CCCCC1)c1c3n2CCCNC3CCC1 (configuration not stated) | 122 | 0 | 0 | 0 | 0
O=C(CCS(=O)(=O)c1ccccc1)N1CCN(c2cccc(C(F)(F)F)c2)CC1 | 0 | 0 | 0 | 0 | 0
Cc1ccc(C)c(N2CCN(C(=O)CN3C(=O)CSc4c3c(C)nn4-c3ccccc3)CC2)c1 | 0 | 0 | 0 | 0 | 0
C[C@]12CCC(O)CC1CCC1C2CC[C@]2(C)C(c3cc(C(F)(F)F)n[nH]3)CCC12 (some centres not stated) | 43 | 0 | 0 | 0 | 0
COc1ccc(OC)c2sc(N3CCN(C(=O)C4CC4)CC3)nc12 | 0 | 0 | - | 0 | 0
COC(=O)c1cc(NC(=O)c2ccccc2F)cc(C(=O)OC)c1 | 0 | 0 | -32 | 0 | 0
COc1ccc(S(=O)(=O)c2c(Nc3ccc(F)cc3)sc(C(=O)c3ccc(C)cc3C)c2N)cc1 | 0 | 0 | 0 | 0 | 0
COc1ccc(CNC(=O)CCCN2C(=O)NC3(CCCC3)C2=O)cc1 | 0 | 0 | 0 | 0 | 0
CCN1CCN(Cc2c(O)ccc3c(C)c(-c4ccccc4)c(=O)oc23)CC1 | 0 | 0 | 0 | 0 | 0
COc1ccc(CCN(C)C(=O)c2c(C)noc2C)cc1OC | 0 | 0 | 0 | 0 | 0
O=C(O)C1Cc2c([nH]c3ccccc23)C(c2ccc3c(c2)OCO3)N1 (configuration not stated) | 0 | 0 | 0 | 0 | 0
O=C(CSc1n[nH]c(-c2ccccn2)n1)Nc1ccccc1 | 0 | 0 | 0 | 0 | 0
Cc1ccc2nc(-c3ccc(NC(=O)COC(=O)c4ccc(Br)o4)cc3)sc2c1 | 0 | 46 | 0 | 0 | 0
COc1ccc(C(=O)NCC(c2ccc3c(c2)OCO3)N2CCN(C)CC2)cc1OC (configuration not stated) | 0 | 0 | 0 | 0 | 0
Cc1ccc(OCCn2c(Br)nc3c2c(=O)n(C)c(=O)n3C)cc1 | 0 | 0 | -32.6 | 0 | 0
Cn1cc(-c2cc3n(n2)CCC(=O)N3CCCC(=O)NCc2ccccc2Cl)c2ccccc21 | 0 | 0 | -48 | 0 | 0
CCC(CC)NCc1ccc2c(c1)c1ccccc1n2CC | 60 | 0 | 0 | 0 | 0
O=C(CSCc1ccc(Cl)cc1)Nc1ccc2c(c1)OCCO2 | 0 | 0 | 0 | 0 | 0
SMILES | D1 ag | D1 PAM | D1 antagonist | TRHR enhancer | TRHR ag
COc1ccc(CCC(=O)Nc2c(C)n(C)n(-c3ccccc3)c2=O)cc1 | 0 | 0 | -38 | 0 | 0
COc1ccc(CC(=O)Nc2ccc(NC(=O)c3ccccc3F)cc2)cc1 | 54 | 0 | 0 | 0 | 0
COc1cc2c(cc1OC)C1Cc3ccc(OC)c(OC)c3CN1CC2 (configuration not stated) | 0 | 0 | -74 | 0 | 0
CCNC(=S)N(Cc1ccc2c(c1)OCO2)C1CC(=O)N(c2ccc(F)cc2)C1=O (configuration not stated) | 0 | 0 | -60 | 0 | 0
O=C(Cn1c(=O)n(-c2ccc(F)cc2)c(=O)c2sc3ccccc3c21)N1CCCC1 | 0 | 0 | 0 | 0 | 0
COc1ccc(-c2cn3c(n2)sc2cc(C(=O)Nc4c(C)cccc4C)ccc23)cc1 | 0 | 0 | 0 | 0 | 0
Fc1ccc(N2CCN(c3nnnn3-c3ccccc3)CC2)cc1 | 0 | 0 | -40 | 0 | 0
Cc1cc(NC(=O)CSc2ccc3nnc(-c4ccccn4)n3n2)no1 | 0 | 0 | -32.1 | 0 | 0

Compound activity deposited in PubChem BioAssay by National Center for Advancing Translational Sciences (NCATS).
